Bioassay records as filed in PubChem.
This is a sample that favours compounds with a hit; in the whole collection about 1.3% have one here.
Neddyl block – inhibitors of cullin neddylation, primary screen, biochemical, TR-FRET, uHTS, NAE and Ubc12. inhibition, % at 25 µM. 360,000 compounds, 0.58% hits. AID 651699, 2012; in the data active = inhibition above about 36%
Target sequence (P61081 whole entry, looked up): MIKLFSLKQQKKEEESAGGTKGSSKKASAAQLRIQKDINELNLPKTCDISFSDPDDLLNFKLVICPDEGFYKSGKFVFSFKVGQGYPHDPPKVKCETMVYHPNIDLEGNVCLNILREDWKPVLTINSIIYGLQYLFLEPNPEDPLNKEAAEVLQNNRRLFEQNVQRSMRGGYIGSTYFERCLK
Target sequence (Q13564 whole entry, looked up): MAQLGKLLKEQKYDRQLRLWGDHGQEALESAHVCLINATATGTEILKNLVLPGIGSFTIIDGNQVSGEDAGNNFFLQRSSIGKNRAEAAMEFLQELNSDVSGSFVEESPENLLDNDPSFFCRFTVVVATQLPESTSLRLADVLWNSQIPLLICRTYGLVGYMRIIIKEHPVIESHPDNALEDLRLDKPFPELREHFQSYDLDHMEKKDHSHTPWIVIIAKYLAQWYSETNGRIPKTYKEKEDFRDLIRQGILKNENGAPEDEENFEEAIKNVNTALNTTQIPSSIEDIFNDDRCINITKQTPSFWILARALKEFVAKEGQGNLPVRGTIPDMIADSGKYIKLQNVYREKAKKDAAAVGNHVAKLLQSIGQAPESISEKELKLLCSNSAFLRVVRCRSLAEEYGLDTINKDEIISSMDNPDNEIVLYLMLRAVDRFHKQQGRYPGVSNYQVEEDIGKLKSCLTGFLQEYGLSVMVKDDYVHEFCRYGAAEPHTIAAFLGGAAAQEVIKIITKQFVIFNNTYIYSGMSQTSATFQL
Rpn11 block – Rpn11 (PSMD14) deubiquitinase inhibitors, primary screen, biochemical, fluorescence polarization, uHTS. 26S proteasome non-ATPase regulatory subunit 14 (Homo sapiens), O00487. calls only at 20 µM. AID 588493, 2011. 360,000 compounds, 0.59% hits. human 26S proteasome, Ub4-pepOG fluorescence polarization; 20S core pre-blocked with epoxomicin;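 active = inhibition at 20 µM, scaled to each plate's controls, above about 33%, limit read from the data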
PKA-R1A activ – activators of PKA-R1A holoenzyme, primary screen, biochemical, fluorescence polarization, Cy5-IP20, bovine R1A, mouse PKAc; PKA-R1A dissociation; scaled: DMSO 0%, 113 µM cGMP 100%; activation, % at 11.4 µM; 340,000 compounds, 0.083% hits;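 active = percent activation above the mean of all tested compounds plus 3 SD, cut at about 19% in these data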;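 note: higher means more PKAc released from R1A so a rise in polarization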
PKA-R2B activ – activators of PKA-R2B holoenzyme, primary screen, biochemical, fluorescence polarization, Cy5-IP20, human | 340,000 compounds, 0.079% hits | AID 504700, 2011 | cAMP-dependent protein kinase catalytic subunit beta (Homo sapiens) + cAMP-dependent … | activation, % at 11.4 µM | PKA-R2B holoenzyme dissociation; R2B truncated from residue 108, S112A mutant; 0% DMSO only, 100% 113 µM cGMP;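 active = activation above a cutoff set at the mean over all compounds plus 3 SD, cut at about 18% in these data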;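 note: higher means more holoenzyme dissociation and a rise in polarization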
R2B FP artifact – fluorescence polarization artefacts, biochemical, artefact control for PKA-R2B activator project; shares compounds with PKA-R2B activ; FP artifact counterscreen; activation, % at 11.4 µM; 270 compounds, 6% hits; in the data active = activation above about 20%;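 note: Cy5 labelled IP20 peptide probe with compound but no PKA protein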
PKA-R2B confirm – activators of PKA-R2B holoenzyme, confirmation, biochemical, fluorescence polarization, human | shares compounds with PKA-R2B activ | activation, % at 11.4 µM | 270 compounds, 9% hits | PKA-R2B complex, activation; in the data active = activation above about 19%
An asterisk follows results filed as active; i = inactive; nt = not tested or not shown.

SMILES	Neddyl block	Rpn11 block	PKA-R1A activ	PKA-R2B activ	R2B FP artifact	PKA-R2B confirm
c1ccc(-c2nnc(OCCN3CCOCC3)c3ccccc23)cc1	1.3	i	-0.7	18.4*	-0.4	-3.9
Cc1nc(SCC(=O)N(CC(C)C)C2CCS(=O)(=O)C2)c(C#N)c(C)c1C (stereo not drawn)	9.6	i	-4.9	-6.7	nt	nt
S=c1[nH]nc2ccc3ccccc3n12	38.3*	i	nt	nt	nt	nt
COc1ccc(OC)c(S(=O)(=O)N2CCCC(C(=O)NCCN3CCOCC3)C2)c1 (stereo not drawn)	-7.3	i	-2.0	0.1	nt	nt
Cc1ccc(/C=C/c2nnc(-c3ccccc3)o2)cc1	-4.9	i	1.9	-10.2	nt	nt
CNC(=S)NNc1nc(N2CCOCC2)nc(N2CCOCC2)n1	10.1	i	-6.3	-5.8	nt	nt
NC(=O)c1ccc[n+]([C@H]2O[C@@H](COP(=O)([O-])OP(=O)(O)OC[C@H]3O[C@@H](n4cnc5c(N)ncnc54)[C@H](O)[C@@H]3O)[C@H](O)[C@@H]2O)c1	51.8*	i	-11.0	-1.4	nt	nt
Cn1c(CCC(N)=O)nnc1SCC(=O)Nc1ccccc1C(=O)NC1CC1	-17.8	i	-9.8	-7.6	nt	nt
CC(CN1CCN(C)CC1)OC(=O)c1cccc(F)c1 (stereo not drawn)	4.9	i	-12.0	-5.3	nt	nt
CC(C)c1cccc(C(C)C)c1NC(=O)c1ccc(-c2cc(Cl)ccc2Cl)o1	-17.6	i	nt	nt	nt	nt
COc1ccccc1CNS(=O)(=O)c1c(C)nc2scc(C)n2c1=O	34.8	i	0.3	-2.2	nt	nt
NC(=O)N/N=C/c1cn(-c2ccccc2)nc1-c1cccs1	7.7	i	-3.4	-3.7	nt	nt
CC1COC(=O)C(NNc2ccc(Cl)c(Cl)c2)=N1 (stereo not drawn)	-6.2	i	-8.8	-7.6	nt	nt
COCC(C)n1c(-c2ccc3c(c2)NC(=O)CO3)csc1=Nc1ccc(OC(F)F)cc1 (stereo not drawn)	6.6	i	-16.6	-7.4	nt	nt
COc1ccc2[nH]c(C(=O)O)c(NS(=O)(=O)c3ccc(C)cc3C)c2c1	48.4*	i	-0.8	4.8	nt	nt
COc1ccc(S(=O)(=O)N[C@H](C(=O)O)C(C)C)cc1	-0.1	i	10.5	18.9*	4.2	4.1
CC1CCCCC1NC(=O)COC(=O)c1ccc2c(c1)NC(=O)CS2 (stereo not drawn)	3.6	i	-3.2	0.6	nt	nt
CC(=O)NS(=O)(=O)c1ccc(N=NN2CCOCC2)cc1	0.2	i	2.5	23.3*	1.4	9.5
COc1ccc(N2CCN(C3CCCN(C(=O)C4=C(C)OCCO4)C3)CC2)cc1 (stereo not drawn)	4.7	i	-3.4	2.3	nt	nt
CCCCN1C(=O)C(CC(=O)NCCCN(C)C)CC(C(=O)N2CCOCC2)=C1C (stereo not drawn)	-1.7	i	-7.3	3.1	nt	nt
COc1ccc(C(CNC(=O)c2cc(F)c(F)c(F)c2F)N2CCOCC2)cc1 (stereo not drawn)	-2.0	i	-4.9	-3.3	nt	nt
Cc1cc(C)c(S(=O)(=O)NCC(=O)O)cc1C	-8.5	i	4.3	20.3*	4.6	3.6
S=C(Nc1ccc(Cl)cc1)N(CCCN1CCOCC1)Cc1cccs1	0.0	i	-1.3	21.9*	1.7	5.1
O=C1NCCCN1C1OC(CO)C(O)C1O (stereo not drawn)	0.2	i	10.8	21.6*	5.5	5.6
Cc1cc(N2CCCC2=O)ccc1S(=O)(=O)N1CCOCC1	-1.2	i	12.4	23.2*	0.9	5.2
SMILES	Neddyl block	Rpn11 block	PKA-R1A activ	PKA-R2B activ	R2B FP artifact	PKA-R2B confirm
O=C(OCC(=O)N1CCN(C(=O)c2ccco2)CC1)c1cc(-c2ccc(Cl)c(Cl)c2Cl)nc2ccccc12	-19.8	i	0.7	-2.9	nt	nt
CCN1C=C(C(=O)c2ccccc2)C(=O)CC1	-0.1	i	8.8	20.3*	2.9	1.6
O=C(Nc1ccc(Cl)cn1)c1cccc(S(=O)(=O)N2CCCCCC2)c1	3.0	i	3.8	20.2*	1.8	-1.5
COCCn1c(SCC(=O)NCCc2ccccc2)nc2c([nH]c3ccccc32)c1=O	20.2	i	-6.4	19.9*	3.2	-0.5
CCn1c(=O)c(C(=O)NNS(=O)(=O)c2ccc(Cl)cc2)c(O)c2ccccc21	5.7	i	-1.7	18.4*	-2.8	-1.9
Cc1nn(CC(=O)OCC(=O)Nc2ccccc2[N+](=O)[O-])c(C)c1[N+](=O)[O-]	-20.9	i	4.3	18.5*	-1.2	2.9
CN(C)c1ccc(N=Nc2ccc(S(=O)(=O)O)cc2)c2ccccc12	-16.1	i	-8.1	30.2*	-2.4	11.2
O=C1c2ccccc2/C(=C\c2ccc3[nH]ccc3c2)N1c1ccccc1	nt	i	1.8	1.9	nt	nt
CCN(C(=O)c1ccco1)c1nc(CC(=O)Nc2ccc(Cl)cc2)cs1	-0.5	i	0.7	0.2	nt	nt
Cc1ccc(C(=O)CCC(=O)OCC(=O)N(CC(C)C)c2c(N)n(Cc3ccccc3)c(=O)[nH]c2=O)cc1	10.9	i	-6.3	-10.8	nt	nt
Cc1cccc(Nc2ncnc(N)n2)c1	0.0	i	-1.1	20.5*	6.4	4.5
CCOc1cc(C(=O)OC(C(=O)NC(=O)NC)c2ccccc2)ccc1OCC(=O)N1CCOCC1 (stereo not drawn)	-0.7	i	3.6	7.4	nt	nt
C=CCn1c(SCc2cc(C(C)=O)ccc2OCC)nc2ccccc2c1=O	-124.4	i	5.7	18.5*	-0.4	-0.5
CN(C)CCCNc1nc2cc(-c3ccsc3)sc2c(=O)n1C	-74.5	i	nt	nt	nt	nt
CCCCCNC(=O)C(C1CC1)n1c(=O)c(-c2ccccc2)nc2ccccc21 (stereo not drawn)	45.2*	nt	nt	nt	nt	nt
Cc1ccc(-c2nn(CC(=O)O)c(=O)c3ccccc23)cc1	-2.9	i	-9.8	-5.9	nt	nt
Cc1cc(C)c(OCCn2ccnc2)c(C)c1	1.5	i	-8.4	18.4*	7.5	6.9
CSCC[C@H](NC(=O)[C@@H]1Cc2ccccc2CN1)C(=O)Nc1ccc2c(c1)OCCO2	-9.3	i	-2.6	-8.6	nt	nt
C=CCNC(=O)c1ccc(-c2nc3ccccc3nc2-c2ccccc2)cc1	7.9	i	2.4	22.0*	-1.3	3.7
CC(=O)Nc1ccc(Nc2nc(C)nc3c2nnn3Cc2ccccc2Cl)cc1	nt	i	7.6	0.6	nt	nt
